From PubChem
KDM4E inh – JMJD2E (human) inhibition; B2RXH2; AID 2147; JMJD2E catalytic domain, FDH-coupled NADH fluorescence (FDH is formaldehyde dehydrogenase); Potency, µM (top dose mostly 57.1 µM), without a hit: at the top dose activity change, negative = inhibition, actives largely listed as inhibitors; 230,000 tested, 1.6% active; active means well fitted inhibition curve with a large enough effect, not every such curve was filed as active; inconclusive means small, poorly fitted or top-dose-only effect, or another doubt; inactive means no such curve, though single readings can be large or run the other way;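 further: 0% = wells with enzyme and -100% = buffer wells without enzyme; nearly all actives have a fitted effect of over 50% in size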
Target sequence (B2RXH2 1-337 limits assumed): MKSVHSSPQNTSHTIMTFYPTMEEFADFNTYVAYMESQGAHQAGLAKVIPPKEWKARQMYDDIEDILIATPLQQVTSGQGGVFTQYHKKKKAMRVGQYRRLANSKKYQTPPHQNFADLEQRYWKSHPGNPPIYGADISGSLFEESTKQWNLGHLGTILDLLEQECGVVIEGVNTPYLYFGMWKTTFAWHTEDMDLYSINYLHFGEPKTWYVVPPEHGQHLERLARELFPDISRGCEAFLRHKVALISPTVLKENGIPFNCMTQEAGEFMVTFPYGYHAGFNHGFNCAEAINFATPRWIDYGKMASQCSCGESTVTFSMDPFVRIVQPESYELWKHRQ
RECQ1 inh-1 – blocks DNA unwinding by human RECQ1. RECQ1 DNA unwinding, red fluorescence kinetic read. 240,000 tested, 0.54% active. Potency, µM (top dose mostly 57.3 µM), for the others: at the highest dose activity, negative = inhibition, hits mostly inhibitors. P46063;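 further: plate controls were vehicle for no effect and no enzyme for full effect; nearly all actives have a fitted effect of over 30% in size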
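50 nM RECQ1T1 preincubated 15 min with compound in Tris pH 8.0 buffer with MgCl2, DTT, Tween-20 and 2.5 ug/ml poly(dI-dC); started with 200 nM TAMRA/BHQ-2 forked duplex and 2 mM ATP. Unwinding read as fluorescence (525/598 nm), two reads 2 h apart.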
APEX1 inh – blocks human APE1 abasic DNA cleavage; P27695; recombinant APE1, TAMRA/BHQ-2 abasic DNA cleavage fluorescence; Potency, µM (series often up to 65.8 µM), inactives show at the top dose activity change, negative = inhibition, actives largely listed as inhibitors; 350,000 tested, 0.35% active; AID 2517;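 further: plate controls were vehicle for no effect and reference inhibitor for full effect; nearly all actives have a fitted effect of over 55% in size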
Target sequence (P27695 whole entry, looked up): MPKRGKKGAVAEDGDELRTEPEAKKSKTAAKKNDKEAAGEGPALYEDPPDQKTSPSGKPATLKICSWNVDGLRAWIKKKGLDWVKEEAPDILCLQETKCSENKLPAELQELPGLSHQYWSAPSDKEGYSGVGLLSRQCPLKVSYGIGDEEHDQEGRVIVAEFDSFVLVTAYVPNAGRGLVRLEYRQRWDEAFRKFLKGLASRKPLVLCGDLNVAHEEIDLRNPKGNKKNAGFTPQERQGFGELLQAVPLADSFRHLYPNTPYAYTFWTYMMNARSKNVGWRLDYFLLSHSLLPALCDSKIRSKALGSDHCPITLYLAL
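Kinetic fluorescence read (525 ex/598 em nm, three reads 60 s apart) of AP-site incision; signal = third minus first read. Enzyme 0.75 nM, dual-labelled THF duplex 50 nM, compound preincubation 15 min RT.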
TDP1 inh – blocks human tyrosyl-DNA phosphodiesterase 1 | Q9NUW8 | recombinant TDP1, AlphaScreen DNA substrate cleavage | Potency, µM (highest dose often 130 µM), inactives show at the highest dose activity change, negative = inhibition, usual class: inhibitors | 350,000 tested, 0.28% active | AID 485290; further: nearly all actives have a fitted effect of over 40% in size
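Recombinant human Tdp1 (E. coli-expressed, 1 nM final) preincubated with compounds 15 min at room temperature, then 5'-biotin/3'-phosphotyrosine-FITC DNA substrate (15 nM final) added for 5 min. AlphaScreen beads (10 ug/ml final) added 10 min; cleavage lowers signal.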
KAT2A inh – inhibitors of human GCN5L2 histone acetyltransferase; Q92830; GCN5L2 HAT assay, ThioGlo1 CoA-SH fluorescence; Potency, µM (series often up to 58.9 µM), for inactives: top-dose activity change, negative = inhibition, actives largely listed as inhibitors; 390,000 tested, 0.21% active; AID 504327
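Titration-based screen in which CoA formation is detected via maleimide probe ThioGlo1 (50uM) turning fluorescent on thiol reaction; substrates H3(1-25) 75uM and acetyl-CoA 70uM, GCN5L2 20nM, 20 min incubation at room temperature.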
BLM helicase inh – inhibitors of human Bloom syndrome helicase BLM; P54132; recombinant BLM DNA unwinding, fluorescence dequenching; Potency, µM (series often up to 56.1 µM), for the others: at the highest dose activity change, negative = inhibition, actives largely listed as inhibitors; 350,000 tested, 0.2% active; AID 2528;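 further: plate controls were vehicle for no effect and no enzyme for full effect; nearly all actives have a fitted effect of over 35% in size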
RECQ1 inh conf – confirmation of human RECQ1 helicase inhibitors; shares compounds with RECQ1 inh-1; RECQ1 helicase DNA unwinding, fluorescence; Potency, µM (highest dose often 229 µM), for the others: at the top dose activity change, negative = inhibition, most hits filed as inhibitors; 610 tested, 28% active; AID 2708; further: nearly all actives have a fitted effect of over 45% in size
ADP FP counter – ADP displacement flagged in RECQ1 inhibitor counter-screen; Potency, µM (titrated, usually from 228 µM), inactives show at the top dose activity change, negative = inhibition, usual class: inhibitors; ADP fluorescence polarization displacement counterscreen; shares compounds with RECQ1 inh-1; AID 2711; 530 tested, 27% active; further: nearly all actives have a fitted effect of over 45% in size
RECQ1 inh-2 – confirmation of human RECQ1 helicase inhibitors; shares compounds with RECQ1 inh-1; recombinant RECQ1 DNA unwinding, red fluorescence; Potency, µM (top dose mostly 119 µM), for the others: top-dose activity, negative = inhibition, most hits filed as inhibitors; 1,100 tested, 15% active; AID 504841; further: nearly all actives have a fitted effect of over 50% in size
Starred values were filed as active, the others as inactive; i = inactive; ? = inconclusive; nt = no result shown; ! = not active in a repeat; [ ] = dose if it differs, or a comment. Many of the other results were omitted from the sample, so hits are more common in it than they were. Unless noted, the call rests on the fitted dose curve; in most records, active means well fitted curve in the direction sought with a large enough effect; inconclusive means small, poorly fitted or top-dose-only effect, or another doubt; inactive means no such curve, though single readings can be large; an effect the other way counts as inactive or inconclusive. Unless noted, on the % scale 0 is the no-effect control and ±100 the full control effect; potency means the concentration at half of the fitted maximal effect.

SMILES	KDM4E inh	RECQ1 inh-1	APEX1 inh	TDP1 inh	KAT2A inh	BLM helicase inh	RECQ1 inh-2	others
CCOc1ccc(-c2cc(-c3nc(-c4ccc(C)cc4)no3)[nH]n2)cc1	nt	nt	nt	5%	1%	3%	nt
O=C(COc1ccc2c(c1)CCC2)N1CCN(c2cccc(C(F)(F)F)c2)CC1	4%	35µM*	?	3%	-8%	-6%	-14%
COc1cccc2sc(N(Cc3cccnc3)C(=O)c3ccc4c(c3)OCCO4)nc12	nt	nt	nt	8%	-10%	-7%	nt
COc1ccc(-c2csc(NC(=O)CSc3nc(SC)ns3)n2)cc1	5%	?	-4%	6%	-11%	-9%	nt
COc1ccc(NS(=O)(=O)c2ccc(O)c(NC(=O)c3ccc(S(=O)(=O)N4CCCCCC4)cc3)c2)cc1	14%	6%	3%	4%	-16%	-19%	nt	RECQ1 inh conf=-13%;ADP FP counter=10%
Cc1nc(NCc2ccccc2)c2nc(-c3ccccc3)n(CCN3CCCCC3)c2n1	?	-2%	?	9%	nt	-5%	nt
O=C1C=CC2(OCCCO2)C(Br)=C1CO	2%	-7%	0%	-3%	nt	-3%	nt
CC1(OC(=O)C2CCCC2)C(=O)C=C2C=C3CCCN3C=C2C1=O (stereo unspecified)	-15%[11.4 µM]	i[11.5 µM]	2%[12.4 µM]	-9%[12.3 µM]	nt	-6%[12.4 µM]	nt
Cc1cccc(/C=C/C(=O)c2cc(Br)ccc(=O)c2O)c1	?	?	-12%	8%	?	-17%	?
O=C(O)c1c2c(nc3ccc(S(=O)(=O)N4CCC(C(=O)N5CCCCC5)CC4)cc13)CCCC2	?	?	-10%	7%	-16%	-6%	8%
CCN1C/C(=C/c2sccc2C)c2nc3ccccc3c(C(=O)O)c2C1	-5%	i	8%	2%	-10%	-8%	nt
N=C1/C(=C/c2coc3ccccc3c2=O)C(=O)N=C2SC(c3ccco3)=NN12	?	28µM*	11%	nt	-23%	?	50µM*
Cc1cc2nc3c(=O)[nH]c(=O)nc-3n(CC(O)C(O)C(O)CO)c2cc1C (stereo unspecified)	?	35µM*!	?	8%	?	-5%	nt	RECQ1 inh conf=112µM*;ADP FP counter=45µM*
Cc1ccc(NC(=O)C2CCN(S(=O)(=O)c3c(C)noc3/C=C/c3ccco3)CC2)nc1	?	35µM*	-5%	4%	-9%	-5%	-11%
O=C[C@H](O)[C@@H](O)[C@H](O)[C@H](O)CO	nt	nt	-2%	nt	nt	nt	nt
COc1ccc(-n2c(O)c(/C=N/NS(=O)(=O)c3ccc(C)cc3)c3ccccc3c2=O)cc1OC	?	10µM*	3%	8%	-6%	-4%	?
CCOC(=O)c1cc(-c2cccnc2)nn1-c1ccccc1C	-4%	-6%	10%	4%	-1%	-4%	nt
N=C1/C(=C\c2coc3ccc(O)cc3c2=O)C(=O)N=C2SC=CN12	0%	25µM*	2%	0%	-7%	-28%	56µM*
c1ccc2c(Nc3ccc4c(c3)OCCO4)c3c(nc2c1)CCC3	-2%	?	-1%	3%	3%	4%	-12%
COC(=O)c1c(C(=O)OC)c2cccc3cc(-c4ccccc4)c4ccc1c4n32	2.5µM*	4µM*	-6%	12%	-11%	-13%	?
O=C1c2cccc3cc([N+](=O)[O-])cc(c23)C(=O)N1CCN1CCCC1	?	?	?	-1%	0%	108%	25µM*
O=C(N/N=C/c1ccccc1Cl)c1ccncc1	nt	nt	-5%	2%	-16%	1%	nt
N[C@@H](COC(c1cccc(F)c1)c1ccccc1OCc1ccccc1)C(=O)O (stereo partly specified)	nt	-12%	-2%	11%	13%	0%	nt
Cc1cc(C)cc(C(=O)NCC(=O)OCC(=O)N2c3ccccc3NC(=O)C2(C)C)c1	-6%	?	?	?	-7%	-25%	-23%
Oc1ccc(N2CCN(c3nc(-c4cccs4)nc4ccccc34)CC2)cc1	?	?	19%	8%	0%	-6%	?
SMILES	KDM4E inh	RECQ1 inh-1	APEX1 inh	TDP1 inh	KAT2A inh	BLM helicase inh	RECQ1 inh-2	others
O=C(CN1CCN(c2ccc(O)cc2)CC1)Nc1cc(S(=O)(=O)N2CCCCC2)ccc1Cl	-10%	-9%	-11%	5%	2%	-8%	nt
CCc1nnc(NS(=O)(=O)c2ccc(NC(=S)NC(=O)/C=C/c3ccccc3)cc2)s1	9%	?	?	nt	-3%	-9%	?
C[C@](Cc1ccc(O)c(O)c1)(NN)C(=O)O	nt	nt	nt	nt	-6%	nt	nt
CCc1ccc2[nH]c(=O)c(CN(Cc3ccccc3)Cc3nnnn3Cc3ccco3)cc2c1	?	32µM*	?	8%	-17%	-29%	-17%
O=C(O)CN=C1CC(c2ccccc2)CC(=O)/C1=C(/O)CCCN1C(=O)c2ccccc2C1=O (stereo unspecified)	4%	i	-10%	3%	-3%	1%	nt	RECQ1 inh conf=?;ADP FP counter=6%
N#CC1=C(SCC(=O)c2cc3ccccc3oc2=O)NC(=O)C(C#N)C12CCCC2 (stereo unspecified)	?	?	?	3%	?	-16%	-8%
O=C(CNC(=O)C12CC3CC(CC(C3)C1)C2)N/N=C\c1ccco1	nt	nt	12%	2%	-6%	-2%	nt
C/C(=C\CO)CCO	-6%	-12%	24%	8%	nt	2%	nt
CCCCCn1c(C)c2c(OCC)cccc(=O)c2c1C	?	32µM*	-8%	9%	-12%	-12%	-11%
CCO[C@@H]1O[C@H](C(COCc2ccccc2)OCc2ccccc2)[C@H](OCc2ccccc2)[C@H]1O (stereo partly specified)	nt	nt	0%[21 µM]	nt	nt	nt	nt
Nc1ncnc2c1ncn2[C@@H]1O[C@H](COP(=O)(O)OP(=O)(O)OC[C@H]2OC(O)[C@H](O)[C@@H]2O)[C@@H](O)[C@H]1O (stereo partly specified)	nt	0%	-2%	-1%	4%	nt	nt
O=S(=O)(Nc1nc(-c2sccc2Cl)cs1)c1cc(Cl)ccc1Cl	-27%	?	-1%	8%	?	-14%	?
